Screening data: PubChem, National Center for Advancing Translational Sciences (NCATS)
CHX counter: Cycloheximide Counterscreen for Small Molecule Inhibitors of Shiga Toxin. 12% of 300,000 active. AID 2314, 2010. cell reporter, cycloheximide protein synthesis inhibition counterscreen. max response, %; in the data active = max response mostly above about 13%, no sharp cut-off; inactive = mostly below about 14%; note: read at 38.3 µM for the half of the compounds with a filed dose; 0% is about no effect
Shiga toxin inh: A qHTS for Small Molecule Inhibitors of Shiga Toxin; Vero cells, Shiga toxin protein synthesis inhibition reporter; inhibition, % at 38.7 µM; 9.2% of 290,000 active; AID 2315, 2010; in the data active = inhibition mostly above about 28%, no sharp cut-off; inactive = mostly below about 43%; note: 0% is about no effect
SARS PLP yeast: qHTS of Yeast-based Assay for SARS-CoV PLP. Potency, µM (titrated, usually from 32.9 µM), without a hit: at the highest dose activity, positive = growth rescue, most hits filed as activators. AID 485353, 2010. S. cerevisiae expressing SARS-CoV PLpro, growth rescue. 0.19% of 330,000 active; note: potency is the fitted concentration of half-maximal effect; 0% is about no effect; nearly all actives have a fitted effect of over 55% in size
NS1 inh: qHTS Assay for Inhibitors of Influenza NS1 Protein Function; Potency, µM (doses to about 46.1 µM), for the others: at the top dose activity, positive = more growth; 0.4% of 270,000 active; AID 2326, 2010; note: potency is the fitted concentration of half-maximal effect; actives are rising curves; nearly all actives have a fitted effect of over 50% in size
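OD600 was taken as the measure of yeast growth restored by compound in an NS1-expressing S. cerevisiae strain. Cells had been washed out of glucose medium and diluted 1:100 into galactose -URA medium, pH 6.0.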
Pf growth 96h: Primary qHTS for delayed death inhibitors of the malarial parasite plastid, 96 hour incubation | P. falciparum luciferase reporter growth, 96 h | Potency, µM (titrated, usually from 28.7 µM), for the others: top-dose activity change, negative = inhibition, actives largely listed as inhibitors | 6.9% of 320,000 active | AID 504834, 2011; active = well fitted inhibition curve with a large enough effect; inconclusive = small, poorly fitted or top-dose-only effect, or another doubt; inactive = no such curve, though single readings can be large or run the other way; note: potency is the fitted concentration of half-maximal effect; % is set by controls: 0 for no effect and ±100 for the full control effect
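Delayed-death screen, second-generation endpoint: infected erythrocytes, 2% hematocrit, 0.05% parasitemia final; 96 hours at 37 C, 5% CO2; luciferase detection reagent; luminescence decrease equals reduced growth.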
Pf growth 48h: Primary qHTS for delayed death inhibitors of the malarial parasite plastid, 48 hour incubation. P. falciparum luciferase growth in erythrocytes, 48 h. Potency, µM (highest dose often 28.7 µM), for the others: at the top dose activity change, negative = inhibition, usual class: inhibitors. 5.9% of 310,000 active. AID 504832, 2011; active = well fitted inhibition curve with a large enough effect; inconclusive = small, poorly fitted or top-dose-only effect, or another doubt; inactive = no such curve, though single readings can be large or run the other way; note: potency is the fitted concentration of half-maximal effect; % is set by controls: 0 for no effect and ±100 for the full control effect
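A one-generation exposure of luciferase-tagged malaria parasites in RPMI 1640/Albumax erythrocyte culture, 37 C and 5% CO2. Inhibition is inferred from decreased luminescence after adding detection reagent.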
An asterisk follows results filed as active; ? = inconclusive; nt = not tested or not shown; [ ] = dose if it differs, or a comment. Shown are actives, neighbours in structure and some others; about 21% of the full set was active somewhere. Unless noted, calls come from the whole dose curve.

SMILES	CHX counter	Shiga toxin inh	SARS PLP yeast	NS1 inh	Pf growth 96h	Pf growth 48h
Cc1ccc(S(=O)(=O)N2CCN(Cc3cc(C(C)C)ccc3O)CC2)cc1	-2	-8	-12%	-33%	10µM*	10µM*
COc1cc(SC)ccc1C(=O)Nc1ccc2c(c1)CCC2	31*	96*	-3%	-7%	-49%	49%
CCn1c(C(C)NC(=O)c2ccc(OC)c(OC)c2)nc2ccccc21 (stereo not drawn)	18*	70*	-3%	-9%	?	2%
CN(C)C(CNC(=O)c1cc2ccccc2o1)c1ccco1 (stereo not drawn)	nt	nt	-7%	nt	nt	nt
CCn1c(C)[n+](Cc2ccccc2)c2ccc(Cl)cc21	-3	-8	0%	nt	-82%	7.4µM*
O=C(Nc1ccncc1)c1ccccc1F	24	-8	-3%	-11%	12%[5.75 µM]	12%
COc1ccc(OC)c(NC(=O)c2ccccc2SC)c1	5	-2	-3%	-54%	nt	7%
CC(C)(CN1CCN(C(c2ccccc2)c2ccccc2)CC1)NS(=O)(=O)c1ccccc1	-1	12	-8%	-17%	10µM*	12µM*
O=C(CCc1ccccc1)Nc1ccccc1C(F)(F)F	7	1	-1%	-4%	-5%	13%
O=c1[nH]c(SCc2nc3ccccc3c(=O)n2-c2ccccc2C(F)(F)F)nc2ccccc12	8	-8	1%	12%	-11%	?
c1ccc(Nc2nc(N3CCCC3)nc(N3CCCC3)n2)cc1	-3	-3	-7%	-32%	12µM*	nt
CNC(=S)N1CCN(c2ccc([N+](=O)[O-])cc2)CC1	2	-20	-1%	-1%	13µM*	?
Fc1ccc(/C=C/c2nnc(-c3cccs3)o2)cc1	31*	75*	14%	-7%	188%	176%
CCC1CCc2c(sc(NC(=O)c3ccco3)c2C(N)=O)C1 (stereo not drawn)	30*	96*	-29%	10%	58%	102%
COCCn1c(C)cc(C(=O)COC(=O)Cc2n[nH]c(=O)c3ccccc23)c1C	nt	nt	3%	nt	-9%	?
Cc1ccccc1OCC(O)Cn1c(=N)n(Cc2ccccc2)c2ccccc21 (stereo not drawn)	-5	-45	0%	1%	-17%	?
CCCCCCCNC(=O)C1(CC2CC(c3ccc(Cl)cc3)=NO2)CCN(C(=O)OC(C)(C)C)CC1 (stereo not drawn)	-1	14	-2%	?	5.2µM*	?
c1ccc2c(c1)ncn2CCN1CCCCC1	-1	-1	0%	-7%[9.22 µM]	?	19%
COC(=O)c1ccc(C23CC4(C2)[C@H](CN(C)[C@@H]4c2ccccc2)C3c2ccc(Cl)nc2)cc1 (stereo partly drawn)	0	0	-1%	3%	?	?
CCOC(=O)C(C)N1N=C(/C=C/c2ccc(C)cc2)CCC1=O (stereo not drawn)	10	10	-1%	-59%	?	-21%
COc1ccccc1CNC(=O)COC(=O)/C=C/c1ccc2ccccc2n1	nt	nt	3%	nt	nt	nt
Cc1oc2cc3c(C(=O)N4CCCCC4)c(C)oc3cc2c1C(=O)N1CCCCC1	53*	73	6%	-5%	nt	nt
N#Cc1c(NC(=O)CSc2ncnc3sccc23)oc(-c2ccco2)c1-c1ccco1	-3	-19	0%	4%	2.3µM*	nt
CCn1c(-c2cc(C3CC3)nc3ccccc23)n[nH]c1=S	-3	-2	-26%	8%	?	?
COC(=O)[C@@]1(Cc2ccc(OC)cc2)[C@H]2c3cc(C(=O)N4CCCC4)n(CCn4cc([N+](=O)[O-])nc4C)c3C[C@H]2CN1C(=O)c1ccccc1	-2	-4	10%	10%	0.59µM*	?
COc1cc(CCN2C(=O)c3cccc4cccc(c34)C2=O)c(S(=O)(=O)N2CCC(C)CC2)cc1OC	-5	13	-11%	16%	?	6.6µM*
CCOC(=O)N1CCN(S(=O)(=O)N2CCCC(C(=O)NCc3ccccc3Cl)C2)CC1 (stereo not drawn)	-6	-9	5%	-14%	12µM*	6%
COc1ccc(NC(=O)N2CCOCC2)cc1	-1	nt	2%	-2%	?	8%
CCN(CC)c1ccc(N=Cc2ccc(N(CC)CC)cc2O)cc1	12	29	-2%	-1%	nt	1.2µM*
Cc1c(-c2ccccc2)nc(-c2ccccc2)[nH]c1=O	0	-3	5%	1%	52%	19%
